Among all 310,000 compounds or so, about 3,400 (1.1%) were called active.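 Rule for the calls: active = fluorescence ratio B-score at most minus 3 library SDs, with starting brightness B-score within 2 library SDs (cut at about -5.5 in these data); inactive = the rest, inconclusive results apart.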 Many of the other results were omitted from the sample, so actives are more common in it than they were.

For this assay, the target named is Potassium voltage-gated channel subfamily KQT member 2 (Rattus norvegicus) (UniProt O88943). The assay can be described thus: rat KCNQ2 potassium channel inhibitors, primary screen, cell-based, CHO-K1, FluxOR thallium flux, B-score (AID 2156). The following applies: 20 min, at 10 µM; hits give low values.
Chain of Potassium voltage-gated channel subfamily KQT member 2 (Rattus norvegicus) (O88943 whole entry, looked up): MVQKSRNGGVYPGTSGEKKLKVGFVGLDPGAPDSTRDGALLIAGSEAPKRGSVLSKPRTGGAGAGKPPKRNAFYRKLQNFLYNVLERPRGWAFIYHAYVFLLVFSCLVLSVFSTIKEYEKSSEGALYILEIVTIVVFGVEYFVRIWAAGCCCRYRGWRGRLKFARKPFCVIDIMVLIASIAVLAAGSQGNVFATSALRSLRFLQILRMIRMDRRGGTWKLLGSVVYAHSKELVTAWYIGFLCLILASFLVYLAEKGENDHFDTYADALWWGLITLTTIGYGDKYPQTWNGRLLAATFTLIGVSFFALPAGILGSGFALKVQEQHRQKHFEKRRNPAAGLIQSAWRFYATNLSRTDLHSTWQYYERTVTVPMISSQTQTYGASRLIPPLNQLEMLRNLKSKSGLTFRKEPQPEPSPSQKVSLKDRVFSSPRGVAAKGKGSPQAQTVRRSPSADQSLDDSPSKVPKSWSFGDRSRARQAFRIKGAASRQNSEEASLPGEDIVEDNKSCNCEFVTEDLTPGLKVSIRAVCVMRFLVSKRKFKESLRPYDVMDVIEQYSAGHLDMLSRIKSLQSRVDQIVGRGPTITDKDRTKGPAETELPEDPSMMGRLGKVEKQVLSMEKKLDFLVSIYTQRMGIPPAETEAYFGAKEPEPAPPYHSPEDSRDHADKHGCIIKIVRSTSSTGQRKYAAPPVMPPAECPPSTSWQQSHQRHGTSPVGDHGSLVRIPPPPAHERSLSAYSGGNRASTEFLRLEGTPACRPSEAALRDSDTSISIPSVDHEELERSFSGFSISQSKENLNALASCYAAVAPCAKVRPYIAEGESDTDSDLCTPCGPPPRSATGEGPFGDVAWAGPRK
As for `O=C(c1ccccc1[N+](=O)[O-])N1CCC2(CC1)OCCO2`, the B-score result is “inactive”.
`C/C(=N/O)c1ccc2ccc3ccccc3c2c1`: the B-score is -0.17 (inactive).
On to `Cc1nn(-c2ccccc2)c(C)c1NC(=O)COC(=O)Cc1ccccc1`, for which the B-score entry was “inactive”.
As to `O=C(CCN1CCCCC1)NCC(=O)Nc1ccc(Br)cc1C(=O)c1ccccc1`, the B-score is -0.1 (inactive).
Turning to `O=C(NC(c1ccc(Cl)cc1)P(=O)(Oc1ccccc1)Oc1ccccc1)OCc1ccccc1` (stereo not given), the B-score is -9.52 (active).
`O=C1CC(=O)N(Cc2ccccc2)C(=O)N1CCCCCCN1C(=O)CC(=O)N(Cc2ccccc2)C1=O`: the B-score result is “inactive”.
To `O=C(c1cc2nc(-c3ccccc3)cc(-c3ccccc3)n2n1)N1CCC2(CC1)OCCO2` belongs -2.41 (inactive).
Regarding `COc1ccc(CN2CCN(c3ccccc3F)CC2)c(OC)c1`, the B-score was -0.09 (inactive).
Take `O=C(O)C1CSC(c2cccnc2)N1` (stereo not given): the B-score is -1.95 (inactive).
As for `CCCCCn1c(=O)c(C(=O)NCc2ccccc2)c(O)c2ccccc21`, the B-score was -3.71 (inactive).
To `O=c1[nH]c(O)c(C=Nc2cc(F)cc(F)c2)c(=O)[nH]1` belongs “inactive”; to `COc1ccccc1C1=NCc2nnc(CSC)n2-c2ccc(Cl)cc21`, “inactive”; to `CCOC(=O)c1c(-c2ccccc2)oc2ccc(OC(=O)N(C)C)cc12`, -4.87 (inactive).
To `COc1ccc(C2N3CC(C)(C)CN23)cc1` (stereo not given) belongs “inactive”; to `CCCCCCCCCCCCn1ccc(=N)cc1`, -3.45 (inactive).
Under `COc1ccccc1OC(=O)c1ccc(C)c(S(=O)(=O)N2CCOCC2)c1` stands “inactive”.
In the case of `CN(C)CC1Oc2ccccc2OC1(O)c1ccccc1` (stereo not given), the B-score was -8.59 (active).
Under `CC[C@H]1CC2CN3CCc4c([nH]c5ccccc45)C(C(=O)OC)(C2)C13` (stereo not given in full) stands -0.03 (inactive).
Under `C=CC12CN(C)[C@@H]3C4CO[C@H](C[C@H]41)[C@]1(C(=O)Nc4ccccc41)[C@@H]32` (stereo not given in full) stands “inactive”; under `COc1ccccc1CN1CCN(C(=O)Cc2ccccc2)CC1`, -0.38 (inactive).
Regarding `Cc1nc2ccccn2c1P(=S)(N1CCCCC1)N1CCCCC1`, the B-score was -5.55 (active).
Consider `Cc1ccc(Cn2c(C)c3cnn(CC(=O)N4CCC5(CC4)OCCO5)c(=O)c3c2C)cc1`, for which the B-score result is “inactive”.
On to `CC(C)(C)c1ccc(CN2C(=O)CN=C(c3ccccc3)c3ccccc32)cc1`, for which the B-score was -6.95 (active).
On to `CC(c1ccccc1)(c1ccccc1)c1ccncc1`, for which the B-score is -6.57 (active).
For the molecule `COc1ccc2c(c1)[C@]13CCCCC1C(C2)N(C)CC3` (stereo not given in full), the B-score entry is “inactive”.

The values are drawn from PubChem BioAssay AID2156 (Johns Hopkins Ion Channel Center, 2009).
